The record followed here is ChEMBL document CHEMBL1157539, “Thousands of chemical starting points for antimalarial lead identification” (Nature, 2010).

This assay concerns Plasmodium falciparum. The assay is described as follows: GSK_TCMDC: Inhibition of Plasmodium falciparum 3D7 in whole red blood cells, using parasite LDH activity as an index of growth. Test compounds present at 2uM. In kind it is functional.
As usually defined, the Inhibition is the percentage by which the read-out fell short of the control. Higher therefore signals a response far below the control. `CCN(CC)CCNc1ccnc2[nH]c3ccc([N+](=O)[O-])cc3c12`: the Inhibition is recorded as 100%.
Molecule `CN1CCN(c2cc3c(cc2Cl)CCN3C(=O)Cc2ccc(NC(=O)Nc3cccc4ccccc34)cc2)CC1` returned an Inhibition of 92%.
As to `Cc1c(Cn2nc(Cl)c(N3CCNCC3)cc2=O)cccc1NC(=O)Nc1ccc(-c2ccccc2)cc1.O=C(O)C(F)(F)F`, the Inhibition worked out at 80%.
Molecule `COCCNCc1cccc(-c2ccc3c(Nc4ccc(Oc5ccccc5)cc4)ccnc3c2)c1` had an Inhibition of 100%.
In the case of `Cc1cccc2nc(-c3ccc(-c4cccc(CNCCCN5CCCC5=O)c4)s3)[nH]c12.O=C(O)C(F)(F)F`, the Inhibition worked out at 100%.
The figure for `COc1c(C2CCN(CCCCNC(=O)c3ccc(-c4ccc(NC(=O)C(F)(F)F)cc4)cc3)CC2)ccc2c1CCCC2` is 86%.
Consider `O=C(n1c(-c2cc3ccccc3n2C(=O)C(F)(F)F)cc2ccccc21)C(F)(F)F`, for which the Inhibition is recorded as 94%.
With `O=C(NCCCCCN1CCC(c2c[nH]c3ccccc23)CC1)Nc1ccc(Cl)cc1Cl`, the Inhibition amounted to 99%.
In turn, `CCOc1ccc(OCC(=O)Nc2nc(-c3ccc(OC)cc3)c(C)s2)cc1` yielded an Inhibition of 99%.
As to `COc1cccc(CN2CCC3(CC2)CN(C(=O)Nc2ccc(Cl)c(Cl)c2)C3)c1`, the Inhibition worked out at 97%.
In turn, `COc1cc2nc(N3CCC(CNC(=O)c4ccc(-c5ccc(C#N)cc5)cc4)CC3)nc(N)c2cc1OC` had an Inhibition of 100%.
In turn, `O=C(/C=C/c1ccc(Cl)c(Cl)c1)NCCCCCN1CCC(NC(=O)Nc2ccccc2F)CC1` gave an Inhibition of 95%.
`O=C(Nc1cccc(-c2ccc(-c3nc4cc(F)ccc4[nH]3)cc2)c1)c1csnn1`: the Inhibition is listed as 94%.
